Sampled rows, rich in hits. Any-hit rate of the full collection: about 4.6%.
tim10-1 inh = growth inhibitors of tim10-1 mutant yeast. hit rate 2.2% among 330,000. inhibition, % at 20 µM. S. cerevisiae tim10-1 ts strain growth, BacTiter-Glo, 24 h. AID 463190;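 active = inhibition of at least 40%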;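 note: mutant grown at 25 °C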
TIM10 inh = growth inhibitors of TIM10 yeast strain | hit rate 1.4% among 330,000 | inhibition, % at 10 µM | S. cerevisiae TIM10 strain growth, BacTiter-Glo luminescence, 24 h | AID 463195;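 active = inhibition of 40% or more at the single tested concentration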;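 note: wild-type TIM10 isogenic control strain grown at permissive 25 °C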
NALP3 yeast inh = inhibitors of NALP3 inflammasome in yeast. Yeast reconstituted NLRP3/ASC/caspase-1, beta-gal luminescence, 24 h. inhibition, % at 10 µM. hit rate 0.39% among 330,000;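 active = inhibition of 50% or more; inactive = inhibition below 50%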
SKKanGAS inh = SKKanGAS growth inhibition; S. pyogenes SKKanGAS, kanamycin growth, BacTiter-Glo, 6 h; inhibition, % at 7.5 µM; hit rate 1.3% among 300,000;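 active = mean replicate score, as percent of positive control median, at least 50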;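 note: strain carries kanamycin resistance gene driven by streptokinase promoter and grows in 40 µg/ml kanamycin; loss of luminescence reflects streptokinase promoter inhibition or plain growth inhibition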
PfHsp90 yeast 2 = inhibits growth of yeast expressing Plasmodium falciparum Hsp90; S. cerevisiae expressing PfHsp90, BacTiter-Glo ATP, 48 h; yeast lacking PDR1 and PDR3 efflux regulators; inhibition, % at 9.4 µM; AID 504621; hit rate 0.32% among 310,000;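 active = every replicate shows inhibition above about 80%, whatever the replicate mean, limit read from the data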
tim23-1 inh = inhibits growth of tim23-1 mutant yeast; inhibition, % at 20 µM; S. cerevisiae tim23-1 growth, BacTiter-Glo luminescence, 24 h; hit rate 1.3% among 330,000;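 active = growth inhibition of the mutant yeast at or above 50%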;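 note: temperature-sensitive mutant grown at 25 °C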
tim23-1 conf = tim23-1 yeast growth inhibition, confirmed; S. cerevisiae tim23-1 growth, BacTiter-Glo luminescence, 24 h; shares compounds with tim23-1 inh; hit rate 83% among 4,400; inhibition, % at 20 µM;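 active = inhibition above about 39% in either of two replicate wells at 20 µM, limit read from the data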;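 note: temperature-sensitive tim23-1 mutant grown at 25 °C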
Large screens that a line does not name were inactive (follow-up assays come after a bar, where shown).

Cc1ccc(C(C)NC(=S)NC2CCCCC2)cc1C (stereo not given)	tim23-1 inh 55.2 | tim23-1 conf inactive
CC1CCCC(NC(=O)COC(=O)CCC(=O)c2ccc(F)cc2)C1C (stereo not given)	none (no result: SKKanGAS inh, PfHsp90 yeast 2)
O=C1CCN(Cc2ccccc2)C=C1c1ccc2ccccc2c1	tim23-1 inh 50 (no result: SKKanGAS inh) | tim23-1 conf 47
O=C(COc1ccccc1)OCc1csc(Nc2ccccc2)n1	none
O=C(CCc1nnc2n(Cc3ccccc3Cl)c(=O)c3ccccc3n12)NCCCN1CCOCC1	none
Oc1c(C(c2ccc(Cl)cc2)N2CCCC2)cc(Cl)c2cccnc12 (stereo not given)	SKKanGAS inh 80, PfHsp90 yeast 2 128, tim23-1 inh 64 | tim23-1 conf 68
C=CCn1c(=S)[nH]c2cc(C(=O)N3CCN(c4ccccc4OC)CC3)ccc2c1=O	none (no result: SKKanGAS inh)
Cc1ccc(-c2noc(CN3CCCCC3)n2)cc1	none
COc1cccc(/C(C)=N/Nc2ccc(S(=O)(=O)N3CCCCC3)cn2)c1	tim23-1 inh 51.5 (no result: SKKanGAS inh) | tim23-1 conf 44.0
COc1ccc2nc(C)cc(N3CCC(C(N)=O)CC3)c2c1	none
COc1ccc(OCC(=O)O/N=C(\N)c2ccc(OC)cc2)cc1	none
C#CCOCCOCCOCCNc1nc(N2CCN(C(=O)[C@H](CCCCN)n3cc([C@@H](N)CO)nn3)CC2)nc(N2CCN(C(=O)[C@H](Cc3cc4ccccc4[nH]3)n3cc([C@@H](N)CO)nn3)CC2)n1	none (no result: SKKanGAS inh, PfHsp90 yeast 2)
COc1ccc(N2CCN(CC(=O)Nc3cccc(S(=O)(=O)N4CCOCC4)c3)CC2)cc1	none (no result: PfHsp90 yeast 2)
Fc1ccccc1-c1nc(NCc2ccccc2)c2ccccc2n1	tim23-1 inh 50 (no result: PfHsp90 yeast 2) | tim23-1 conf inactive
c1ccc2c(-c3ccc(OCCN4CCCCC4)cc3)c(-c3ccsc3)sc2c1	tim23-1 inh 62.9 (no result: SKKanGAS inh) | tim23-1 conf 65.0
COc1ccc(N=C(C)C2=C(O)COC2=O)cc1	tim23-1 inh 95.8 | tim23-1 conf inactive
OC(c1ccccc1)(C1CCCCC1)C(CN1CCOCC1)c1ccccc1 (stereo not given)	tim23-1 inh 50.4 | tim23-1 conf inactive
O=C(CSc1nc2ccccc2c(=O)n1-c1ccc(F)cc1)NC1CCS(=O)(=O)C1 (stereo not given)	none (no result: SKKanGAS inh)
CC1(C)C(=O)OC(c2ccc([N+](=O)[O-])cc2)C(C)(C)C1=O (stereo not given)	none
Cc1ccc(/C=C(\NC(=O)c2ccc(C)cc2)c2nc(=S)[nH][nH]2)cc1	tim23-1 inh 53 | tim23-1 conf inactive
S=c1[nH]nc(C2CCCCC2)n1/N=C/c1ccccc1	tim23-1 inh 67.2 | tim23-1 conf 39.8
C/C(=C\c1ccc2c(c1)OCO2)C1Nc2cccc3cccc(c23)N1	tim23-1 inh 51.5 (no result: SKKanGAS inh) | tim23-1 conf 47.2
COc1ccc(CCC(C)N2CCOCC2)cc1 (stereo not given)	none
Oc1c(C(c2ccccc2Cl)N2CCCC2)ccc2cccnc12 (stereo not given)	SKKanGAS inh 76, PfHsp90 yeast 2 119, tim23-1 inh 65 | tim23-1 conf 59
CCCCCN=Cc1c(C)[nH]n(-c2nc3ccccc3s2)c1=O	tim23-1 inh 56 | tim23-1 conf 48
COc1cc(C(=O)NC(=S)N(C)Cc2ccccc2)cc(OC)c1OC	none
CCn1c(SCC(O)c2ccccc2)nnc1-c1ccccc1 (stereo not given)	none
Cc1ccc(-c2nn(-c3ccccc3)cc2NC(=O)CCl)cc1	tim23-1 inh 65 | tim23-1 conf 44
Oc1ccccc1/C=N/n1c(-c2ccccc2)n[nH]c1=S	tim23-1 inh 51 | tim23-1 conf inactive
Cc1ccc(NC(=O)c2ccc3c(c2)OCCO3)cc1C	tim23-1 inh 64 | tim23-1 conf 63
Cc1cccc(N=Nc2ccc(O)c3ncccc23)c1	SKKanGAS inh 92, PfHsp90 yeast 2 101, tim23-1 inh 60 | tim23-1 conf 56
Cc1cccc(Nc2nc(N)nc(CN3CCN(c4ccccc4)CC3)n2)c1	SKKanGAS inh inconclusive
Nc1cc([N+](=O)[O-])cc2oc(-c3ccccc3)cc12	tim23-1 inh 54 | tim23-1 conf 45
Cc1ccc(/C=N/NC(=O)c2ccccc2OCc2cccc(Br)c2)o1	none
O=C/C=C/c1c(-c2ccccc2)cc2oc3ccccc3cc1-2	tim23-1 inh 50 | tim23-1 conf 59
COc1ccc(NC(=S)NC2CC3CCC2C3)c(OC)c1 (stereo not given)	tim23-1 inh 63.5 | tim23-1 conf inactive
CCOC(=O)c1csc(NC(=O)CSc2nnnn2-c2ccc(OC)cc2)n1	none
COc1ccc(CCN2C(=O)CS/C2=N\NC(=O)c2cccs2)cc1OC	none
COc1cc(C(=O)NC(C(=O)Nc2cccc(C(C)=O)c2)C(C)C)cc(OC)c1OC (stereo not given)	none
COc1cc(OC)cc(C(=O)Nc2ccc(Nc3ccccc3)cc2)c1	tim23-1 inh 72 | tim23-1 conf 59
Cc1ccc(NC(=O)CC2NCCNC2=O)cc1Cl (stereo not given)	none
COc1cc(OC)cc(-c2sc3ccc(OC)cc3c2-c2ccc(OCCN3CCCCC3)cc2)c1	tim23-1 inh 51.8 (no result: NALP3 yeast inh, SKKanGAS inh) | tim23-1 conf inactive
C/C(=N\Nc1nc(C)cc(-c2ccccc2)n1)c1ccc(O)cc1	tim23-1 inh 50.1 | tim23-1 conf 48.5
S=C(NCc1ccccn1)Nc1ccc(Cl)c(Cl)c1	tim23-1 inh 55.5 (no result: PfHsp90 yeast 2) | tim23-1 conf 46.3
CC(=O)Nc1ccc(NC(=O)C(C)OC(=O)CCCOc2ccc(Cl)cc2C)cc1 (stereo not given)	none
O=C(NCc1ccccn1)Nc1ccccc1C(F)(F)F	none
Cc1ccc(C)c(NC(=S)NNC(=O)c2csc(C)c2C)c1	none
OCCC1CN(Cc2cc3c(cc2Cl)OCO3)CCN1C1CCCC1 (stereo not given)	none
CN(C(=S)NC(=O)c1ccccc1Br)C1CCCCC1	tim23-1 inh 50.2 (no result: PfHsp90 yeast 2) | tim23-1 conf inactive
Cc1ccn2c(NC3CCCC3)c(-c3ccncc3)nc2c1	none
CN(C)c1ccc(/C=C(\C#N)C(=O)NCc2ccco2)cc1	none (no result: PfHsp90 yeast 2)
O=C(Nc1nccs1)c1ccc(Br)s1	tim23-1 inh 64 | tim23-1 conf 52
Cc1ccccc1CN(C)CC(=O)Nc1c(C)cccc1C(C)C	none
Clc1ccccc1CNc1ncnc2nc[nH]c12	none
CCn1c(SCC(=O)NC2CC2)nnc1-c1csc(C)c1	none
CCN(CC(=O)Nc1c(F)cccc1F)C(=O)COc1ccc2c(C)cc(=O)oc2c1	none
CCOC(=O)c1c(C=O)c(C)n(Cc2ccc(Cl)cc2)c1C	tim23-1 inh 63.0 (no result: PfHsp90 yeast 2) | tim23-1 conf 58.2
Cc1cc(C(=O)N(C)CC(=O)Nc2ccc(F)c(F)c2F)no1	none
Cc1cccc(C2=NN(c3ccccc3)[C@H](CO)[C@H]2c2ccc(F)cc2)c1	tim23-1 inh 50.9 (no result: NALP3 yeast inh, SKKanGAS inh) | tim23-1 conf inactive
CCn1c(C2CCN(S(=O)(=O)c3ccc(OC)cc3)CC2)n[nH]c1=S	none
N#C/C(=C\c1c[nH]c2ccccc12)C(=O)NC1CCCC1	tim23-1 inh 58.8 | tim23-1 conf 44.2
COc1ccc(-c2csc(NS(=O)(=O)c3ccc([N+](=O)[O-])cc3)n2)cc1	tim23-1 inh 84 | tim23-1 conf inactive
COc1cccc(-n2c(SCC(N)=O)nnc2-c2c[nH]c3ccccc23)c1	none

Assay outcomes: PubChem, several laboratories
